Values joined by “and” are separate entries in the source; they are usually repeats but may differ in a detail not shown here. Identical values can stand only once. Whole data set: some 2,900 compounds, median “IRF Lucia reporter activity, fold change vs agonist alone” near 0.9, cut for the highest 2% near 2.8. For the sample, the highest values were picked, then their nearest neighbours and some compounds at random.
Experiments:
RAW-Dual [1] = assay: IRF Lucia reporter activity, fold change vs agonist alone; cytotoxicity flag (confluency mask): cytotoxic (confluency <70% of control); higher = enhanced IRF activity
Method in brief: (§1)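 RAW-Dual macrophages (50,000 cells/well in DMEM, 384-well plates) received 50 nL of library stock by pin tool, then a PRR agonist 1 h later, and were kept at 37 °C, 5% CO2. After 20 hours, supernatant was read for IRF by QuantiLuc luminescence and for NF-κB by QuantiBlue absorbance at 620 nm. Reporter activity is fold change over agonist-alone wells. Cytotoxic wells had IncuCyte confluency below 70% of agonist controls in both mask sets.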

RAW-Dual [2] = assay: IRF Lucia reporter activity, fold change vs agonist alone; cytotoxicity flag (confluency mask): not cytotoxic; higher = enhanced IRF activity
Method in brief: as §1

RAW-Dual [3] = assay: IRF Lucia reporter activity, fold change vs agonist alone; higher = enhanced IRF activity; details: cytotoxicity flag (confluency mask): not cytotoxic, agonist: MPLA (TLR4) […]
Method in brief: as §1

[4] = agonist: 3'3'-cGAMP (STING) 10 ug/mL
[5] = library stock concentration (final ~1000-fold dilution): 10 mM

CC1=C(CSC(=S)N2CCCCC2)C(=O)c2ccccc2C1=O (library stock concentration (final ~1000-fold dilution): 10 mM)
IRF Lucia reporter activity (RAW-Dual [1]; [4]): 0.553 | IRF Lucia reporter activity (RAW-Dual [1]; agonist: LPS (TLR4) 0.1 ug/mL): 0.0143

COc1cc2c(cc1OC(C)C)C(c1ccc(Cl)cc1)N(c1ccc(N(C)CC3CCC(N4CCN(C)C(=O)C4)CC3)cc1)C(=O)C2 (centres undefined) (library stock concentration (final ~1000-fold dilution): 10 mM)
IRF Lucia reporter activity (RAW-Dual [2]; [4]): 0.135 | IRF Lucia reporter activity (RAW-Dual [2]; agonist: LPS (TLR4) 0.1 ug/mL): 1.35

CC(N)C1CCC(C(=O)Nc2ccncc2)CC1.Cl.Cl (centres undefined)
IRF Lucia reporter activity (RAW-Dual [3]; [5]): 0.773

CC(N)C1CCC(C(=O)Nc2ccncc2)CC1.Cl.Cl (centres undefined) (library stock concentration (final ~1000-fold dilution): 10 mM)
IRF Lucia reporter activity (RAW-Dual [2]; [4]): 0.926 | IRF Lucia reporter activity (RAW-Dual [2]; agonist: LPS (TLR4) 0.1 ug/mL): 0.81

Oc1cccc(-c2nc(N3CCOCC3)c3oc4ncccc4c3n2)c1 (library stock concentration (final ~1000-fold dilution): 10 mM)
IRF Lucia reporter activity (RAW-Dual [2]; [4]): 0.381 | IRF Lucia reporter activity (RAW-Dual [2]; agonist: LPS (TLR4) 0.1 ug/mL): 1.94

Nc1ccc(-c2cccc(C(=O)Nc3cnc4nc(N5CCOCC5)oc4c3)n2)cn1 (library stock concentration (final ~1000-fold dilution): 10 mM)
IRF Lucia reporter activity (RAW-Dual [2]; [4]): 0.717 | IRF Lucia reporter activity (RAW-Dual [2]; agonist: LPS (TLR4) 0.1 ug/mL): 1.48

Nc1ccc(C(=O)Nc2cccc(-c3nc(N4CCOCC4)c4oc5ncccc5c4n3)c2)cn1
IRF Lucia reporter activity (RAW-Dual [3]; [5]): 3.52

Oc1cccc(-c2nc(N3CCOCC3)c3oc4ncccc4c3n2)c1
IRF Lucia reporter activity (RAW-Dual [3]; [5]): 1.42

Nc1ccc(C(=O)Nc2cccc(-c3nc(N4CCOCC4)c4oc5ncccc5c4n3)c2)cn1 (library stock concentration (final ~1000-fold dilution): 10 mM)
IRF Lucia reporter activity (RAW-Dual [2]; [4]): 0.205 | IRF Lucia reporter activity (RAW-Dual [2]; agonist: LPS (TLR4) 0.1 ug/mL): 3.93

O=C(CCCCCCC(=O)N/N=C/c1ccc(N(c2ccccc2)c2ccccc2)cc1)NO (library stock concentration (final ~1000-fold dilution): 10 mM)
IRF Lucia reporter activity (RAW-Dual [1]; [4]): 0.0199 | IRF Lucia reporter activity (RAW-Dual [1]; agonist: LPS (TLR4) 0.1 ug/mL): 0.533

Cc1ccc(Oc2ccnc3cc(-c4cnn(C5CCNCC5)c4)ccc23)cc1 (library stock concentration (final ~1000-fold dilution): 10 mM)
IRF Lucia reporter activity (RAW-Dual [1]; [4]): 0.0554 | IRF Lucia reporter activity (RAW-Dual [1]; agonist: LPS (TLR4) 0.1 ug/mL): 0.134

CCC(C)(Nc1ccnc(-c2c[nH]c3ncccc23)n1)C(=O)NCC(F)(F)F (centres undefined)
IRF Lucia reporter activity (RAW-Dual [3]; [5]): 0.41

CCC(C)(Nc1ccnc(-c2c[nH]c3ncccc23)n1)C(=O)NCC(F)(F)F (centres undefined) (library stock concentration (final ~1000-fold dilution): 10 mM)
IRF Lucia reporter activity (RAW-Dual [2]; [4]): 0.291 | IRF Lucia reporter activity (RAW-Dual [2]; agonist: LPS (TLR4) 0.1 ug/mL): 0.35

Cc1cc(N2CCN(C3CNC(C(=O)N4CCSC4)C3)CC2)n(-c2ccccc2)n1 (centres undefined) (library stock concentration (final ~1000-fold dilution): 10 mM)
IRF Lucia reporter activity (RAW-Dual [2]; [4]): 0.982 | IRF Lucia reporter activity (RAW-Dual [2]; agonist: LPS (TLR4) 0.1 ug/mL): 1.22

Cc1cc(N2CCN(C3CNC(C(=O)N4CCSC4)C3)CC2)n(-c2ccccc2)n1 (centres undefined)
IRF Lucia reporter activity (RAW-Dual [3]; [5]): 1.02

Cc1ccc2nc(NCCN)c3ncc(C)n3c2c1 (library stock concentration (final ~1000-fold dilution): 10 mM)
IRF Lucia reporter activity (RAW-Dual [2]; [4]): 2.21 | IRF Lucia reporter activity (RAW-Dual [2]; agonist: LPS (TLR4) 0.1 ug/mL): 3.5 | IRF Lucia reporter activity (RAW-Dual [1]; agonist: LPS (TLR4) 0.1 ug/mL): 0.0229 and 0.0291

CCOc1nc2cccc(C(=O)OCc3oc(=O)oc3C)c2n1Cc1ccc(-c2ccccc2-c2nc(=O)o[nH]2)cc1 (library stock concentration (final ~1000-fold dilution): 10 mM)
IRF Lucia reporter activity (RAW-Dual [2]; [4]): 1.04 | IRF Lucia reporter activity (RAW-Dual [2]; agonist: LPS (TLR4) 0.1 ug/mL): 1.16

CCOc1nc2cccc(C(=O)OCc3oc(=O)oc3C)c2n1Cc1ccc(-c2ccccc2-c2nc(=O)o[nH]2)cc1
IRF Lucia reporter activity (RAW-Dual [3]; [5]): 1.16

CNS(=O)(=O)CC1CCC(N(C)c2ncnc3[nH]ccc23)CC1.O=C(O)/C=C\C(=O)O (centres undefined) (library stock concentration (final ~1000-fold dilution): 10 mM)
IRF Lucia reporter activity (RAW-Dual [2]; [4]): 0.106 | IRF Lucia reporter activity (RAW-Dual [2]; agonist: LPS (TLR4) 0.1 ug/mL): 0.264

O=c1cc(N2CCOCC2)oc2c1ccc1ccccc12 (library stock concentration (final ~1000-fold dilution): 2 mM)
IRF Lucia reporter activity (RAW-Dual [2]; [4]): 0.778 | IRF Lucia reporter activity (RAW-Dual [2]; agonist: LPS (TLR4) 0.1 ug/mL): 1.01

O=c1cc(-c2cccc3c2Sc2ccccc2S3)oc(N2CCOCC2)c1 (library stock concentration (final ~1000-fold dilution): 10 mM)
IRF Lucia reporter activity (RAW-Dual [2]; [4]): 0.647 | IRF Lucia reporter activity (RAW-Dual [2]; agonist: LPS (TLR4) 0.1 ug/mL): 5.22

O=c1cc(-c2cccc3c2Sc2ccccc2S3)oc(N2CCOCC2)c1
IRF Lucia reporter activity (RAW-Dual [3]; [5]): 6.25

O=c1cc(N2CCOCC2)oc2c(-c3ccc4c(c3)OCCO4)csc12 (library stock concentration (final ~1000-fold dilution): 10 mM)
IRF Lucia reporter activity (RAW-Dual [2]; [4]): 0.12 | IRF Lucia reporter activity (RAW-Dual [2]; agonist: LPS (TLR4) 0.1 ug/mL): 0.269

CC1CN(CC(=O)Nc2ccc3c(c2)Cc2cccc(-c4cc(=O)cc(N5CCOCC5)o4)c2S3)CC(C)O1 (centres undefined)
IRF Lucia reporter activity (RAW-Dual [3]; [5]): 5.96

CC1CN(CC(=O)Nc2ccc3c(c2)Cc2cccc(-c4cc(=O)cc(N5CCOCC5)o4)c2S3)CC(C)O1 (centres undefined) (library stock concentration (final ~1000-fold dilution): 10 mM)
IRF Lucia reporter activity (RAW-Dual [2]; [4]): 0.508 | IRF Lucia reporter activity (RAW-Dual [2]; agonist: LPS (TLR4) 0.1 ug/mL): 6.62

O=c1cc(N2CCOCC2)oc2c1ccc1ccccc12
IRF Lucia reporter activity (RAW-Dual [3]; library stock concentration (final ~1000-fold dilution): 2 mM): 1.15

Reference: the supplement of paper PMC10037445
